According to PubChem BioAssay AID504329 (Southern Research Specialized Biocontainment Screening …, 2011):
Hit rate of the full screen: of about 340,000 compounds, about 1,000 (0.29%) were called active. Not all results are given here. Measured potencies and affinities stand elsewhere. Values without a mark were called inactive. Rule as the data show it: inconclusive = inhibition above about 27% without an active follow-up result; inactive = below that.

Experiment: H1N1 influenza NS1A inhibitors, functional cell based assay (AID 504329)
Details: percent inhibition, at 12.5 µM, hits give high values

Structure (SMILES) | inhibition [%]
Cc1cccc(NC(=O)Cn2nc(-c3ccco3)ccc2=O)c1C | 0.81
COC(C[C@H](O)C[C@@H](O)[C@H](C)OCc1ccccc1)OC | -2.93
CCCCOCCCNC(=S)Nc1ccc(S(=O)(=O)N2CCOCC2)cc1 | 0.29
CCCCC1=C(C(=O)OCC)C(C(=O)OCC)Oc2ccccc21 (stereo not given) | -8.03
COc1ccc(CN(CC(=O)NCc2ccccc2)C(=O)CCC(=O)Nc2ccccn2)cc1 | -6.86
C/C=C(\C)CN1CCC(n2nccc2NC(=O)CCCc2ccccc2)CC1 | -5.21
CCCN(CC(=O)Nc1ccccc1C)C(=O)c1ccc(=O)n(Cc2ccccc2)n1 | 5.93
CN(C)N1C(N)=C(C#N)C(c2cccnc2)C2=C1CCCC2=O (stereo not given) | 0.98
COc1ccc(Cl)cc1NS(=O)(=O)c1cn(C)nc1C | -6.95
Cc1c(C)n(Cc2ccccc2)c2ccc(C(=O)OCCN(C)C)cc12 | 18.7
Cc1c(C)n(CCN(C)C)c2ccc(C(=O)OCCN(C)C)cc12 | -4.19
Cc1ccc(C)c(-n2cc(CNCCCn3cccn3)c(-c3ccccc3)n2)c1 | -27.8
CCn1ccnc1CN(C)Cc1cn(-c2cc(C)ccc2C)nc1-c1ccccc1 | 7.7
CCOC(=O)C1(C(=O)OCC)NC(=O)CC1C (stereo not given) | 1.41
C/C(=N\NC(=O)c1cc(C)nc2ccccc12)c1ccco1 | -1.27
C/C(=N\NC(=O)c1cc(C)nc2ccccc12)c1ccncc1 | 7.15
NNC(=O)c1cc(-c2cccs2)nc2ccccc12 | 25.3
O=C(N/N=C/c1ccc2ncccc2c1)c1cc(-c2cccs2)nc2ccccc12 | -4.78
COc1ccc(CC(=O)Nc2nc(-c3ccncc3)cs2)cc1 | 3.49
Cc1nn(-c2ccccc2)c(N2CCCC2)c1/C=N/NC(=O)c1ccccc1O | -10.1
O=C(Oc1ccc(/C=N/NC(=O)c2ccccc2O)cc1)c1ccccc1 | 1.64
CCOC(=O)C1CCCN(C(=O)C2CCN(Cc3nc(-c4ccc(Cl)cc4)oc3C)CC2)C1 (stereo not given) | -0.69
COC(=O)c1ccc(COc2ncnc3ccccc23)o1 | 2.36
CC1=C/C(=C(\c2ccc(O)c(C)c2)c2ccccc2S(=O)(=O)O)C=CC1=O | -2.96
CC1=C/C(=C(/c2ccc(O)c(C)c2)c2ccccc2S(=O)(=O)O)C=CC1=O | 12.6

Structure (SMILES) | inhibition [%]
O=[N+]([O-])c1ccc(N2CCOCC2)c([N+](=O)[O-])c1 | 4.03
O=[N+]([O-])c1ccc([N+](=O)[O-])c(Nc2ccc(N3CCOCC3)cc2)c1 | -0.167
NC(=O)c1ccccc1N/C=C/C(=O)c1ccccc1 | 1.83
COc1ccc(Cn2c(=O)[nH]c3cc(C(=O)N4CCN(c5ccc(OC)cc5)CC4)ccc3c2=O)cc1 | -8.57
Cc1ccc(NC(=O)COC(=O)Cn2ccc(C(F)(F)F)n2)cc1Cl | 0.4
CCN=c1scc(-c2ccco2)n1/N=C/c1ccc(OC)c(O)c1 | 28.8
CN=c1scc(-c2ccco2)n1/N=C/c1ccc(O)c(O)c1 | 19.1
CN(CC(=O)Nc1ccccc1Cl)C(=O)C1CCN(C(=O)c2ccc(F)cc2)CC1 | -9.67
Cc1cc(C(=O)Nc2cccc(S(=O)(=O)N3CCOCC3)c2)c2ccccc2n1 | -7.61
O=C(C[n+]1ccccc1)N/N=C/c1ccc(Br)cc1 | 3.75
O=C(C[n+]1ccccc1)N/N=C/c1cc(Br)ccc1F | 2.1
O=C(Cc1ccccc1)N/N=C/c1cc(Br)cc(Br)c1O | -3.61
COc1ccc(Br)cc1/C=N/NC(=O)C[n+]1ccccc1 | -3.17
O=S(=O)(NN1CCOCC1)c1ccc(Br)cc1 | -5.55
COc1ccc(/C=N/NC(=O)C2c3ccccc3-c3ccccc32)cc1 | 1.63
COc1ccc(/C=C2/C(=O)NC(=S)N(C3CC3)C2=O)cc1CN1C(=O)c2ccccc2C1=O | -5.91
CCNC(=S)NNC(=O)c1ccncc1 | -6.57
Cc1ccc(/C=C2\C(=O)NC(=S)N(c3ccccc3F)C2=O)s1 | -6.98
O=C(NNC(=O)c1ccccc1Cl)c1ccccc1Cl | -1.97
O=C1/C(=C/c2cccs2)NC(=S)N1C1CC1 | 25.9
CCOC(=O)C1CCN(/C=C2\C(=O)NC(=S)N(CC)C2=O)CC1 | 1.72
Cc1ccccc1SCC(=O)NNC(=O)c1ccccc1O | -9.27
O=C(NNC(=O)C1CC=CCC1)c1ccccc1Cl (stereo not given) | -13.4
Cc1cccc(NC(=O)COc2ccc(/C=N\n3cnnc3)cc2)c1 | -2.09
CS(=O)(=O)N1CCN(C(=O)Cc2ccc(Br)cc2)CC1 | -21.4

Structure (SMILES) | inhibition [%]
O=C(O)/C=C/c1cn(-c2ccccc2)nc1-c1ccccc1 | -7.13
CCOc1ccc(C(C(=O)NC2CCCCC2)N(C(=O)c2ccccn2)c2cccnc2)cc1 (stereo not given) | -3.97
CCCCCCCCNc1nc(Cl)nc(NCc2ccco2)n1 | -0.33
O=C(O)c1ccccc1NS(=O)(=O)c1cccc2nsnc12 | -1.24
O=C(NNC(=S)NC1CCCCC1)c1ccccc1O | 5.32
O=C(N/N=C/c1c(O)n(C2CCCCC2)c(=S)[nH]c1=O)c1ccccc1O | -5.43
Cn1nccc1C(=O)Nc1sc2c(c1C(N)=O)CCCC2 | -3.24
Oc1ccc(CNc2ccccc2F)c2cccnc12 | 12.8
O=C(Oc1c(CN2CCOCC2)cc(Cl)c2cccnc12)c1ccc(F)cc1 | 5.6
Oc1c(I)cc(Cl)c2cccnc12 | -16.7
O=c1oc2ccccc2c(O)c1Cc1cc(Cl)c2cccnc2c1O | -5.95
Oc1cc2c(cc1CN1CCc3ccccc3C1)OCO2 | 13.1
CN1CCN(Cc2cc(Cl)c3cccnc3c2OC(=O)c2cccs2)CC1 | -0.27
Oc1ccc(CNc2ccccc2)c2cccnc12 | 10.6
Oc1ccc(CNc2ccc(F)cc2)c2cccnc12 | 28.1
CC(=O)OCC(=O)c1ccc2ccn(C(C)=O)c2c1 | 2.53
c1ccc(CN(Cc2cccs2)C(c2cccs2)c2nnnn2C2CCCC2)cc1 (stereo not given) | 4.12
CSc1cc(-c2ccc(Cl)cc2)c(C(=O)N2CCCC2)s1 | -3.23
O=S(=O)(c1cc(F)ccc1F)N1CCN(C2CCCCC2)CC1 | 0.25
COc1ccc(N=c2sc3ccccc3n2C)cc1 | 1.52
Cn1c(=Nc2ccccc2)sc2ccccc21 | 9.39
O=C(COC(=O)/C=C/c1cccc(Cl)c1)NC1CCCC1 | -4.83
CC(C)(C)c1ccc(-c2n[nH]c(=S)n2CC2CCCO2)cc1 (stereo not given) | 3.44
Cc1ccc(C2=NOC(=O)/C2=C\C=C\c2ccccc2)cc1 | -3.38
O=C/C=C/c1ccccc1 | 2.7

Structure (SMILES) | inhibition [%]
CC1=C(C)N(C)[C@H](c2ccccc2Br)[C@H](O)C1=O | -9.31
O=C(CSc1nnc(-c2cccnc2)n1Cc1ccccc1)N1CCOCC1 | 0.45
Cc1ccc(Nc2nc(-c3c(C)nc4ncccn34)cs2)cc1 | -0.31
Cc1nc2ncccn2c1-c1csc(Nc2ccc(O)cc2)n1 | 5.22
S=C(NCc1ccco1)Nc1ccc(Cl)cc1Cl | 0.07
N=c1n(CCN2CCOCC2)c2ccccc2n1CC(=O)c1cccc([N+](=O)[O-])c1 | 0.36
Cc1nc2ccccc2c(=O)n1CCCN1CCOCC1 | -0.85
CCc1cc2c(=O)[nH]c(-c3ccncc3)nc2s1 | -1.62
O=c1[nH]c(-c2ccccn2)nc2sc(-c3ccccc3)cc12 | 1.57
COC(=O)c1cc(NS(=O)(=O)c2ccc(NC(C)=O)cc2)ccc1Cl | 10.8
CCCCNC(=S)N/N=C/c1cccc(OCC)c1O | -0.5
Oc1cccc(/C=N/NC(=S)NCCN2CCOCC2)c1O | -11.6
COc1cc(/C=N/NC(=S)NCCN2CCOCC2)ccc1O | -6.09
O=C(NCCCN1CCOCC1)C(=O)N/N=C/c1ccccc1Cl | -2.62
COc1cc(/C=N/NC(=S)NCCN2CCOCC2)cc(OC)c1OC | -0.84
COc1cc(OC)c(OC)cc1/C=N/NC(=S)NCCN1CCOCC1 | -3.02
O=C(NCCCN1CCOCC1)C(=O)N/N=C/c1cccc2ccccc12 | -23.6
S=C(NCCN1CCOCC1)N/N=C/c1ccccc1 | 4.1
N#C/C(=C\Nc1ccc(Cl)cc1)S(=O)(=O)c1ccccn1 | -7.92
Cc1ccc2nc(SCC(=O)Nc3cccc([N+](=O)[O-])c3)[nH]c2c1 | 4.1
CCOC(=O)C1=C(C)C(c2ccccc2O)NC(=O)N1 (stereo not given) | -4.1
CCCOc1ccc(-c2nc(OCC)c3ccccc3n2)cc1 | -12.4
COc1cc2c(cc1OC)C(c1ccsc1)CC(=O)N2 (stereo not given) | 2.33
O=C(O)c1ccccc1Nc1ccnc(Cl)n1 | 4.77
O=C(O)c1ccccc1Nc1ccccc1C(=O)O | 5.1
